TDP1 block – TDP1 (human) enzyme inhibition | recombinant TDP1, AlphaScreen DNA substrate cleavage | Potency, µM (top dose mostly 130 µM), most hits filed as inhibitors | hit rate 0.28% among 350,000; note: nearly all actives have a fitted effect of over 40% in size
Target sequence (Q9NUW8 whole entry, looked up): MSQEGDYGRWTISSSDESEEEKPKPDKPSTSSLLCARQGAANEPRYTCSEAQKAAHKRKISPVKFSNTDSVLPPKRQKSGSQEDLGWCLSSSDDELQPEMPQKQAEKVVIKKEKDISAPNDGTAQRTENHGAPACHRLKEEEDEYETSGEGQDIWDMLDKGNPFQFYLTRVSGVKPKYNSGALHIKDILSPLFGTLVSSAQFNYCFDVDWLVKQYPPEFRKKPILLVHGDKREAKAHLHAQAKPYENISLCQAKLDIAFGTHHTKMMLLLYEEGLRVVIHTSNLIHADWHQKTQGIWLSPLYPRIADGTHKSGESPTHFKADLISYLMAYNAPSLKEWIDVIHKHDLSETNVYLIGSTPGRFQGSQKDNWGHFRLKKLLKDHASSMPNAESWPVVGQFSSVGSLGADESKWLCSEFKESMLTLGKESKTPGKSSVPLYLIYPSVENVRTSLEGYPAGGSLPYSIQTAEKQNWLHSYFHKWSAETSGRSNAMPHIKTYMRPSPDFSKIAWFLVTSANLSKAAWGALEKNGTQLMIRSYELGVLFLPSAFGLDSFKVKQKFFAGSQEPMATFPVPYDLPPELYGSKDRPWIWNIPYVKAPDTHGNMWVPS
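Tdp1 1 nM final; 15 min RT w/ cpd; substrate 15 nM, 5 min; beads 10 ug/ml, 10 min; AlphaScreen read. Neg ctrl: no enzyme.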
ClpP mod – qHTS Assay for Activators of ClpP; ATP-dependent Clp protease proteolytic subunit (Bacillus subtilis (strain 168)), P80244; purified B. subtilis ClpP, FRET peptide cleavage, 20 min; Potency, µM (highest dose often 57.5 µM); hit rate 1.9% among 340,000; AID 651965, 2013; active = well fitted falling curve with a large enough effect; inconclusive = small, poorly fitted or top-dose-only effect; inactive = no such curve, though single readings can be large or run the other way; note: the source files actives as falling curves though it sought activators and does not explain the sign; nearly all actives have a fitted effect of over 65% in size
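Buffer: 100 mM Tris/HCl pH8, 100 mM KCl, 0.05% low protease BSA, 2.5% glycerol, 0.01% Tween-20. ClpP 10 microg/mL final; 20 min RT; delta FRET normalized to ADEP and DMSO controls.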
DT40 TDP1 CPT – growth inhibition of DT40 Tdp1-/-;hTDP1 cells with camptothecin (screen for TDP1 inhibitors). chicken DT40 Tdp1-/-;hTDP1 cells + 20 nM CPT, ATP luminescence, 48 h. Potency, µM (doses to about 46.2 µM), usual class: inhibitors. hit rate 12% among 420,000; note: nearly all actives have a fitted effect of over 55% in size
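Chicken DT40 Tdp1-/- cells complemented with human TDP1, 400 cells/well, exposed to compounds plus 20 nM camptothecin for at least 48 h at 37 C; viability read as ATP content by CellTiter-Glo luminescence.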
DT40 TDP1 no CPT – qHTS for Inhibitors of human tyrosyl-DNA phosphodiesterase 1 (TDP1): qHTS in cells in absence of CPT | hit rate 15% among 420,000 | DT40 Tdp1-/- hTDP1 cells, no CPT, ATP luminescence, 48 h | Potency, µM (titrated, usually from 46.2 µM), hits mostly inhibitors; note: nearly all actives have a fitted effect of over 55% in size
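DT40 Tdp1-/-;hTDP1 cells, no CPT (DMSO vehicle only), 400 cells/well; compounds pin-transferred; ≥48 hr, 37 °C; CellTiter-Glo 30 min RT dark, luminescence read.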
A number is an active result; ! = repeats disagree; [ ] = dose if it differs, or a comment. Most compounds without a hit are left out; they make up all but 17% or so of the library. Unless noted, calls come from the whole dose curve; as a rule, active = well fitted curve in the direction sought with a large enough effect; inconclusive = small, poorly fitted or top-dose-only effect, or another doubt; inactive = no such curve, though single readings can be large; an effect the other way counts as inactive or inconclusive.

`C=CCn1c(O)c(C(CC)=NCCCO)c(=O)[nH]c1=O` gave TDP1 block inactive, ClpP mod inactive, DT40 TDP1 CPT inactive and DT40 TDP1 no CPT 8.2µM.
For C#CC(C)(CC)NC(=O)Cn1nnc(-c2ccc(OCc3ccccc3C)cc2)n1 (configuration not stated) the results were TDP1 block inactive, ClpP mod inactive, DT40 TDP1 CPT inconclusive and DT40 TDP1 no CPT inconclusive.
For CC(C)NC(=O)NC1C2CC3CC(C2)CC1C3 (configuration not stated) the results were TDP1 block inactive, ClpP mod inactive, DT40 TDP1 CPT inactive and DT40 TDP1 no CPT inconclusive.
Screening O=S(=O)(c1ccc(Cl)cc1)N1CN2CCN(C2)C1 returned TDP1 block inactive, ClpP mod inactive, DT40 TDP1 CPT 23µM and DT40 TDP1 no CPT inconclusive.
Screening CC(Nc1cc(C)cc(C)c1)=[N+](C)CCNS(=O)(=O)c1ccc(Cl)cc1 returned TDP1 block inactive, ClpP mod inactive, DT40 TDP1 CPT 13µM and DT40 TDP1 no CPT inactive.
COc1ccc(C2c3c(nc(C)[nH]c3=O)Oc3c2c(=O)oc2ccccc32)cc1 (configuration not stated) was read as ClpP mod inactive, DT40 TDP1 CPT inactive and DT40 TDP1 no CPT inactive.
For Cc1ccc(CCNC(=O)c2cc3cc(S(=O)(=O)N4CCCCC4)ccc3n2C)cc1 the results were TDP1 block inactive, ClpP mod inactive, DT40 TDP1 CPT 7.31µM and DT40 TDP1 no CPT 2.91µM.
For C=C1C(=O)[C@@]23C[C@H]4[C@@H]5[C@@]6(C)CCC[C@@]57[C@@H]2[C@@H](O)[C@@H]1C[C@H]3[C@H]7N4C6 the results were ClpP mod inactive, DT40 TDP1 CPT 4.61µM and DT40 TDP1 no CPT 4.11µM.
For COc1cccc(-n2c(-c3ccoc3)nc3ccccc3c2=O)c1 the results were TDP1 block inactive, ClpP mod inactive, DT40 TDP1 CPT inconclusive and DT40 TDP1 no CPT inconclusive.
C#C[C@@]1(O)CC[C@@H]2[C@@H]3CCC4=CC(=O)CC[C@@]4(C)[C@H]3CC[C@]21C was read as TDP1 block inactive[21 µM].
Screening CCN(C(=O)CSc1ncccc1C(=O)Oc1cccc([N+](=O)[O-])c1)c1cccc(C)c1 returned TDP1 block inactive, ClpP mod inactive, DT40 TDP1 CPT inactive and DT40 TDP1 no CPT inconclusive.
`CC1=C2CCC3C4CCC(=O)[C@@]4(C)CCC3[C@]2(C)CCC1=O` (some centres not stated) gave TDP1 block inactive, DT40 TDP1 CPT inactive and DT40 TDP1 no CPT inactive.
Screening COc1ccc(OC)c([C@@H](O)[C@H](C)N)c1 returned DT40 TDP1 CPT inactive and DT40 TDP1 no CPT inactive.
`COc1ccc(C(CNC(=O)c2cc(S(=O)(=O)N3CCCCC3)ccc2C)N2CCCC2)cc1` (configuration not stated) gave ClpP mod inactive, DT40 TDP1 CPT inconclusive and DT40 TDP1 no CPT inconclusive.
For CN1C(=O)CN=C(c2ccccc2)c2cc(Cl)ccc21 the results were TDP1 block inactive, DT40 TDP1 CPT inconclusive and DT40 TDP1 no CPT inconclusive.
Screening COc1ccc2o/c(=N\O)c(C(=O)Nc3ccc(C)cc3)cc2c1 returned TDP1 block inactive, ClpP mod inactive, DT40 TDP1 CPT 23.1µM and DT40 TDP1 no CPT inconclusive.
Screening C=CCn1c(O)c(C(CC)=NCc2cc(OC)cc(OC)c2)c(=O)[nH]c1=O returned TDP1 block inactive, ClpP mod inactive, DT40 TDP1 CPT 7.31µM and DT40 TDP1 no CPT 7.31µM.
`CC(C)(C)c1ccc(/C=C2\Oc3cc(OC(=O)N4CCOCC4)ccc3C2=O)cc1` gave TDP1 block inactive, ClpP mod inactive, DT40 TDP1 CPT 16.4µM and DT40 TDP1 no CPT 25.9µM.
CCOc1ccc(CCNC(=O)c2cnc3sc(N4CCCC4)nn3c2=O)cc1 was read as TDP1 block inactive, ClpP mod inconclusive, DT40 TDP1 CPT 6.51µM and DT40 TDP1 no CPT 2.31µM.
For O=C(COc1ccc(Cl)cc1)N(c1ccccc1Cl)C1CN2CCC1CC2 (configuration not stated) the results were ClpP mod inactive, DT40 TDP1 CPT 23µM and DT40 TDP1 no CPT 16µM.
For Cc1c(P(=S)(c2ccccc2)c2ccccc2)c2ccccc2n1C the results were TDP1 block inactive.

Compound activity as filed in PubChem BioAssay.
